Results published in PubChem BioAssay AID1159606 (Sanford-Burnham Center for Chemical Genomics, 2016).
Out of some 360,000 compounds screened, about 7,300 (2%) were called active. This excerpt belongs to a sample that is enriched for actives. Unmarked numbers belong to inactive results. Rule as the data show it: active = inhibition above about 50%; inactive = the rest.

assay: blockers of TWEAK-induced Fn14 reporter activity – luciferase reporter cells, uHTS, primary screen (AID 1159606); conditions: TWEAK-stimulated Fn14 reporter cells, luciferase luminescence, 8 h; at 10 µM; hits give high values

SMILES | inhibition
Cc1ccc(C(=O)CSc2ccccc2C(=O)O)cc1 | 53.3% (active)
CN1C(=O)c2ccc(NC(=O)C3CCCCC3)cc2C1=O | -18.9%
CCc1ccc2c(c1)NC(=O)C2(C)Cc1ccc(OC(F)(F)F)cc1 (stereo not given) | 8.25%
COc1cccc2sc(N(CCCN(C)C)C(=O)CCS(=O)(=O)c3ccccc3)nc12 | 77.6% (active)
O=c1c2c(ncn1Cc1ccccc1)nc1n2CCC1 | -3.28%
O=C(CCl)NNc1cccc(Cl)n1 | -23.4%
CC(C)c1ccc(OCC(O)Cn2cnc3ccccc32)cc1 (stereo not given) | -16.5%
COCc1c(N)c(C)nc(Cl)c1C#N | 12.4%
CC(=O)N1CCN(S(=O)(=O)c2c(F)cc(F)c(Cl)c2F)CC1 | -11.6%
CCCC(CCC(=O)OC)(C(=O)OCC)c1csc(N)n1 (stereo not given) | -16.1%
COc1ccc(CCNC(=O)CCC(=O)NC2CCCCC2)cc1OC | 4.09%
CCCc1ccc(-c2c(C)sc(NC(=O)c3ccnn3C)c2C#N)cc1 | 13.3%
Clc1ccc(-c2cc(-c3ccccn3)on2)c(Cl)c1 | 83.2% (active)
COc1cc(-c2nnc(Cn3cc(C(F)(F)F)ccc3=O)o2)cc(OC)c1OC | -25.3%
CC1(C)OC(=O)C2=C(C[C@@H](C3CC3)O[C@H]2c2ccc(Cl)cc2)O1 | 7.97%
OCCNc1nc(Nc2ccc(Cl)c(Cl)c2)nc2ccccc12 | 84.3% (active)
CCCCN1C(=O)CC(N2CCOCC2)C1=O (stereo not given) | -9.74%
CC(Nc1nc(N2CCCC2)nc2ccccc12)c1ccccc1 (stereo not given) | -2.01%
COc1cccc(CN(C)CC2CCCN(CCc3ccc(Cl)cc3)C2)c1OC (stereo not given) | -2.09%
COc1ccc(C2CC(c3cccc(OC)c3)=NN2c2ccc(S(N)(=O)=O)cc2)cc1 (stereo not given) | -3.98%
Cc1ccc(-c2cnc(C(O)c3cc(Cl)cc(Cl)c3)[nH]2)cc1 (stereo not given) | -5.74%
O=C1NC[C@H](CCCCN2CCN(CCc3ccccc3)C(=O)C2=O)N(CC2CCCCC2)C1=O | -2.45%
CC(=O)c1nc(N2C(=O)C3CC=C(C)CC3C2=O)sc1C (stereo not given) | -2.22%

SMILES | inhibition
CC(C)(C)OC(=O)N/N=C/c1ccc(C(=O)O)cc1 | -4.99%
O=C(NCC(c1cccs1)N1CCOCC1)c1cc(Cl)ccc1[N+](=O)[O-] (stereo not given) | 7.3%
Cc1ccc(Nc2nc(CSc3nnc(-c4ccncc4)n3-c3ccccc3C)cs2)cc1 | 74.3% (active)
COCCCNc1nc2ccccc2nc1NS(=O)(=O)c1ccc(F)cc1 | 19.1%
COc1ccc(C(=O)OCC(=O)c2ccc(Cl)s2)c(OC)c1OC | -38.7%
Cc1ccc(NC(=O)c2cc([N+](=O)[O-])ccc2Cl)c(O)c1 | 2.69%
CC(C)(C)c1ccc(Oc2ccc(N)cc2)cc1 | 99% (active)
CCc1ccc(-n2c(SCc3cc(=O)n4cc(Br)ccc4n3)nc3[nH]ncc3c2=O)cc1 | 2.35%
CC(C)C[C@@H](N)c1nnc(SCC(=O)c2ccc(Cl)cc2)o1 | 58.5% (active)
NC(=O)C1CC(=O)N(c2ccc(OCC(=O)NCc3ccccc3)cc2)C1 (stereo not given) | 32.7%
CCOc1ccc(Br)cc1S(=O)(=O)N1CCC(C(=O)O)CC1 | 0.18%
COc1ccc(CNC(=O)CN2C(=O)c3ccccc3S2(=O)=O)cc1 | 8.55%
O=C(NCc1ccccc1)C(=O)NCC1OCCN1S(=O)(=O)c1ccc(Br)cc1 (stereo not given) | -2.34%
CCS(=O)(=O)N1Cc2ccccc2CC1C(=O)Nc1nc2ccc(F)cc2s1 (stereo not given) | 21.8%
OC[C@@H]1CN(Cc2cccs2)C[C@H](n2cnc3c(NC4CCCC4)ncnc32)O1 | 3.36%
O=C(Nc1ccc(N2CCOCC2)cc1)c1cccc2c(-c3ccc(F)c(F)c3)coc12 | -28%
Cc1noc(/C=C/c2ccco2)c1S(=O)(=O)N1CCC(C(=O)Nc2ccc(Cl)cn2)CC1 | 51% (active)
COc1ccc(-c2nc(-c3ccccc3)no2)c(OC)c1 | 96.2% (active)
Cc1cc2c(cc1S(=O)(=O)NCc1ccc(Cl)cc1)OCC(=O)N2 | -8.95%
COC(=O)COc1ccc(S(=O)(=O)N2CCOCC2)cc1 | 12.7%
CC/C(O)=C1\C(=O)CC(C)(C)CC1=NCCc1nc2ccccc2[nH]1 | 4.19%
COc1cccc(-c2nc3cc(C)ccc3o2)c1 | 51.2% (active)
COc1ccc(Cl)cc1C=CC=NNC(=O)c1ccncc1 | -16.2%

SMILES | inhibition
Clc1ccccc1Nc1nc(NCc2cccs2)nc2ccsc12 | 12.1%
CC1CC(=S)Nc2ccccc2N1Cc1ccccc1 (stereo not given) | 13.5%
Cc1ccccc1OCC(=O)NNC(=O)c1cc(S(=O)(=O)N(C)C)ccc1N1CCCC1 | -9.51%
COc1ccc(C(C)NC(=S)NC2CCCCC2)cc1OC (stereo not given) | 10.8%
Cc1ccc(C)c(NC(CC(=O)c2ccccc2)C(=O)OCC(=O)c2cccs2)c1 (stereo not given) | -31.8%
COCCn1c(N)c(NCc2ccccc2)c(=O)[nH]c1=O | -0.79%
CCOC(=O)c1c(NC(=O)CSc2nccc(=O)[nH]2)sc(C)c1C | -3.68%
C=CCn1c(=NC(=O)c2cccs2)sc2cc(NC(C)=O)ccc21 | -34.5%
CCC(C)NCC(=O)Nc1ccc([N+](=O)[O-])cc1C(=O)Nc1ccccc1F (stereo not given) | 3.23%
O=C(COC(=O)CCc1nc2ccccc2c(=O)[nH]1)Nc1ccc(N2CCOCC2)cc1 | -0.73%
O=C(COC(=O)C1CCCO1)Nc1nc(-c2ccc(F)cc2)cs1 (stereo not given) | -21.9%
O=C(Nc1ccc2c(c1)CCC2)c1cccc(S(=O)(=O)Nc2ccccc2Cl)c1 | 25.9%
CC(=O)c1ccc(NC(=O)c2ccc3c(Cl)c4c(nc3c2)CCCC4)cc1 | 40.1%
COc1cccc(-n2c(=S)[nH]c3c(oc4ccccc43)c2=O)c1 | 22.3%
CCCCCCN1C[C@@H](O)[C@H](n2cc(COC(=O)c3ccccc3)nn2)C[C@@H]1c1ccc(Cl)cc1 | 11.1%
COc1ccc(-c2c(C)cc3oc(=O)cc(-c4ccccc4)c3c2C)cc1F | -37%
Brc1ccccc1/C=N/Nc1nc2ccccc2o1 | -8.62%
COc1ccc(-c2noc(CNC(=O)C(C)Oc3ccccc3)n2)cc1 (stereo not given) | -2.29%
CCOc1ccc(C(=O)NC(=S)Nc2ccc(N3CCOCC3)c(Cl)c2)cc1[N+](=O)[O-] | 62.8% (active)
Cc1ccc(-c2noc(CCC(=O)Nc3ccccc3N3CCN(C)CC3)n2)cc1 | 12.3%
COc1cccc(-c2nc3nc(C)cc(C)n3c2NC2CCCCC2)c1 | -20.7%
CCC1(c2ccccc2)NC(=O)N(CC(=O)c2ccc3c(c2)OCO3)C1=O (stereo not given) | 1.98%
COc1ccc(NC(=S)SC)cc1OC | 68.3% (active)

SMILES | inhibition
O=C(CNC(=O)OCc1ccccc1)Oc1cc2oc(=O)cc(-c3ccccc3)c2cc1Cl | 66.8% (active)
CC(C)(CCl)C(=O)Nc1ccc(Sc2ccc(F)cc2)cc1 | 60.9% (active)
O=C(NC1CC1)c1cccc(Br)c1 | 84.3% (active)
COc1ccccc1C(=O)N(C1=NC(C)CS1)c1ccc(Cl)cc1 (stereo not given) | 10.7%
Cc1cc(C)cc(N(CCC#N)C(=O)CN2C(=O)NC3(CCCC3)C2=O)c1 | -2.17%
CCN1CCN(CCNC(=O)c2ccc3c(c2)NC(=O)/C(=C\c2cccc(Cl)c2)S3)CC1 | -66.6%
CC[C@@H]1Cc2cc(O)ccc2C2=C1c1ccc(O)cc1C[C@H]2CC | 77% (active)
O=S(=O)(c1ccc(F)cc1)N1CCN=C1SCc1cccc(F)c1 | -11.2%
Cc1ccc(Sc2ccc(NC(=O)c3ccc(F)cc3)cc2C#N)cc1 | -7.53%
CCCCNC(=O)CSc1nc2ccc(NC(=O)CSc3nnc(COc4ccccc4C)n3C)cc2s1 | -37.4%
COc1ccccc1/C=C/C1=NC(=C\N(C)C)/C(=O)O1 | -17.3%
Cc1ccc(Nc2nc(-c3ccc(O)cc3O)cs2)nc1 | -37.9%
COC(=O)Cc1[nH]n(-c2nc3ccccc3s2)c(=O)c1C(C)=Nc1ccc(OC)cc1 | 101% (active)
COCCCNC(=O)CC1C[C@H](C(=O)N2CCCCC2)[C@@]2(CCc3ccccc3)c3[nH]c4ccccc4c3CCN2C1=O (stereo not given in full) | 17.5%
CC(=O)NC(C(=O)NCC(N)=O)C(C)C (stereo not given) | -1.22%
COc1ccc(COC(=O)c2n[nH]c3ccccc23)cc1F | -8.86%
Cc1ccc(-c2nc3ccc(Cl)cn3c2Cc2ccccc2)cc1 | -22%
Cc1ccccc1C(CC(=O)c1cccs1)C(C#N)C#N (stereo not given) | 83.8% (active)
CCCC1C(=O)N2C(N(C)C)=Nc3ccc(C)cc3N2C1=O (stereo not given) | -18.1%
CCc1cc(C(=O)Nc2nnc(C3CC3)s2)sc1C | 7.61%
COC(=O)CCNc1ccc2c(c1)OCCO2 | 93.8% (active)
